Records with an inconclusive call do not appear. Calls of active or inactive are those of the source. Calls come from the whole dose curve; as a rule, active = well fitted curve in the direction sought with a large enough effect; inconclusive = small, poorly fitted or top-dose-only effect, or another doubt; inactive = no such curve, though single readings can be large; an effect the other way counts as inactive or inconclusive.

Experimental findings from PubChem BioAssay (NCATS) are described below.

Assay [1] in a line: Panc-1005 Cancer Cell Toxicity qHTS against the NCATS CANVASS Library (AID 1347349). Note: nearly all actives have a fitted effect of over 60% in size. Note: potency is the fitted concentration of half-maximal effect. The essentials: (§1)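 Bortezomib titration and single-dose wells served as plate controls. Test compounds, 11 points, acted on 1000 cells/well for 72 h at 37 degrees C; CellTiter-Glo luminescence quantified remaining viable cells.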
Background: In qHTS, concentration-response curves come from the screen itself.

A short description of assay [2]: SW1088 Cancer Cell Toxicity qHTS against the NCATS CANVASS Library (AID 1347350). Note: potency is the fitted concentration of half-maximal effect; nearly all actives have a fitted effect of over 75% in size. As to conditions: SW1088 viability, CellTiter-Glo luminescence, 72 h. In short, it runs like this: as §1
Assay [3] in a line: U-118MG Cancer Cell Toxicity qHTS against the NCATS CANVASS Library (AID 1347351). The essentials:
as §1

Assay [4] is described as follows: HPAF-II 24hr Apoptosis Induction qHTS against the NCATS CANVASS Library (AID 1347356). The essentials:
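Using an 11-point qHTS format, HPAF-II cells in DMEM/10% FBS received compounds for 24 h; doxorubicin titration as control. Caspase-3/7 activity quantified by DEVD-luciferase luminescence.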

A short description of assay [5]: HEK293 18hr Apoptosis Induction qHTS against the NCATS CANVASS Library (AID 1347357). In short, it runs like this:
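Natural products applied to HEK293 for 18 hr; Caspase-Glo 3/7 readout.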

The nature of assay [6]: HPAF-II 12hr Apoptosis Induction qHTS against the NCATS CANVASS Library (AID 1347358). In short, it runs like this:
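Twelve-hour compound exposure of HPAF-II cells in DMEM with 10% FBS, then luminescent Caspase-Glo 3/7 detection after 15 min at room temperature; doxorubicin control.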

The nature of assay [7]: HEK293 24hr Apoptosis Induction qHTS against the NCATS CANVASS Library (AID 1347359). In short, it runs like this:
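HEK293 cells, 500 per well, exposed to an 11-point compound series for 24 hours at 37 degrees C. Caspase 3/7 activity read by Caspase-Glo luminescence (DEVD substrate) after 15 min at room temperature.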

The nature of assay [8]: HPAF-II 18hr Apoptosis Induction qHTS against the NCATS CANVASS Library (AID 1347360). In short, it runs like this: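 Luminescent DEVD-substrate signal, proportional to caspase activity, is measured in HPAF-II cells after 18-hour treatment across a concentration series; doxorubicin serves as control.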
Assay [9] in a line: HEK293 12hr Apoptosis Induction qHTS against the NCATS CANVASS Library (AID 1347361). In short, it runs like this: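 Luminescent caspase-3/7 signal, proportional to enzyme activity, was recorded from HEK293 cultures in DMEM + 10% FBS treated for 12 hours with titrated natural products (11 points). Doxorubicin (0.1nM - 4uM) served as control.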
Assay [10] relates to NAD(P)H diaphorase (Clostridium kluyveri). Kind of assay: Diaphorse counterscreen qHTS: Assay Interference Panel against the NCATS CANVASS Library (AID 1347362). The essentials:
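Clostridium kluyveri diaphorase in PBS + 0.01% Tween-20 preincubated 15 min with compounds. Resazurin and NADH then added for 5 min at room temperature in the dark; resorufin fluorescence read (ex 525, em 598).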
For orientation: A counterscreen serves to expose hits that act by an unwanted route or on another target.

Assay [11] deals with Luciferin 4-monooxygenase (Photinus pyralis) (UniProt P08659). As to the kind of experiment: Firefly luciferase counterscreen qHTS: Assay Interference Panel against the NCATS CANVASS Library (AID 1347363). The essentials:
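Purified P. pyralis luciferase (0.04 ug/mL, 4x reagent) added to Tris-acetate buffer with 0.013 mM D-luciferin, 0.013 mM ATP and 13.3 mM Mg-acetate; compounds preincubated 15 min, then luminescence read after 5 min, RT.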

A short description of assay [12]: Tertiary RLuc qRT-PCR qHTS assay for Zika virus inhibitors (AID 1347169). Note: nearly all actives have a fitted effect of over 55% in size. Note: potency is the fitted concentration of half-maximal effect. The essentials: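 Inhibition of ZIKV-RLuc replication in Vero cells, read as Renilla luminescence 1-1.5 hrs after live-cell substrate addition, following 48-72 hrs infection at MOI 1-2 in presence of compound.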
(Real-time PCR tracks product formation cycle by cycle.)

Assay [13] can be described thus: OV-KATE Cancer Cell Toxicity qHTS against the NCATS CANVASS Library (AID 1347345). In short, it runs like this:
as §1

Assay [14] can be described thus: HPAF-II Cancer Cell Toxicity qHTS against the NCATS CANVASS Library (AID 1347346). Note: nearly all actives have a fitted effect of over 55% in size. In short, it runs like this: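 Using 1000 HPAF-II cells per well, we titrated compounds over 11 concentrations for 72 h at 37 degrees C/5% CO2, with bortezomib as control. Cell survival was quantified by CellTiter-Glo luminescence.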
The nature of assay [15]: UWB1.289 Cancer Cell Toxicity qHTS against the NCATS CANVASS Library (AID 1347347). Note: potency is the fitted concentration of half-maximal effect; nearly all actives have a fitted effect of over 60% in size. As to conditions: UWB1.289 viability, CellTiter-Glo luminescence, 72 h. In short, it runs like this:
as §1

A short description of assay [16]: OV-SAHO Cancer Cell Toxicity qHTS against the NCATS CANVASS Library (AID 1347348). Note: nearly all actives have a fitted effect of over 55% in size. In short, it runs like this: as §1
The nature of assay [17]: COV-362 Cancer Cell Toxicity qHTS against the NCATS CANVASS Library (AID 1347352). The essentials:
(§2)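 Using an ATP-based luminescent reagent after three days of treatment, toxicity is scored across an eleven-concentration range in wells holding 1000 cells each.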

Assay [18] is described as follows: A2780 Cisplatin Sensitive Ovarian Cancer Cell Toxicity qHTS against the NCATS CANVASS Library (AID 1347353). Note: nearly all actives have a fitted effect of over 60% in size. As to conditions: A2780 ovarian cancer viability, ATPLite luminescence, 72 h; at 46.1 µM (top of the series). In short, it runs like this:
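Quantitative HTS format: eleven compound concentrations applied to pre-seeded cells, 72 h incubation at 37 °C, then ATP detection by luminescence.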

A short description of assay [19]: UWB1.289-WTBRCA1 Cancer Cell Toxicity qHTS against the NCATS CANVASS Library (AID 1347354). In short, it runs like this:
as §2

The nature of assay [20]: HEK-293 Cancer Cell Toxicity qHTS against the NCATS CANVASS Library (AID 1347355). Note: nearly all actives have a fitted effect of over 65% in size. As to conditions: HEK-293 viability, CellTiter-Glo luminescence, 72 h; at 46.1 µM (top of the series). In short, it runs like this: as §2

Sequence of Luciferin 4-monooxygenase (Photinus pyralis) (P08659 whole entry, looked up): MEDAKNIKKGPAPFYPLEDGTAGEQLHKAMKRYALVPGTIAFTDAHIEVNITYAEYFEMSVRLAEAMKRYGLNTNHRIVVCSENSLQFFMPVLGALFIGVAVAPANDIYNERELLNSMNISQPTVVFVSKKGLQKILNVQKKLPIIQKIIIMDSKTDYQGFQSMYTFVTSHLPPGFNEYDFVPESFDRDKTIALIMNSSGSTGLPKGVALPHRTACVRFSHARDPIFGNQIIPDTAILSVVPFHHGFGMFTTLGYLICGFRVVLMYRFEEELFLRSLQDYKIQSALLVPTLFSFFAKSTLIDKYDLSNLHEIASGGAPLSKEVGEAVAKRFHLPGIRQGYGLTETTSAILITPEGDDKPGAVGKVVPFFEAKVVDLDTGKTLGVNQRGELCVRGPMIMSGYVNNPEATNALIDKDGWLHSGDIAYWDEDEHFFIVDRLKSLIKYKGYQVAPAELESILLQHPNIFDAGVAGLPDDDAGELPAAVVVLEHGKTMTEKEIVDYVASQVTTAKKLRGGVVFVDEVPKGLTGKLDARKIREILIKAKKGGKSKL

As to `C=C(C)[C@@H]1CC[C@]2(C(=O)O)CC[C@]3(C)[C@H](CC[C@@H]4[C@@]5(C)CC[C@H](O)C(C)(C)[C@@H]5CC[C@]43C)[C@@H]12`, the Potency is 18.8 µM (active) in assay [1] and 4.73 µM (active) in assay [2]. Moreover, the outcome in assay [3], in [4], in [5], in assay [6], in assay [7] and in [8] was inactive. The call in [9], in assay [10] and in [11] was inactive.

Regarding `CN(C)CC(=O)N1CCC(c2ccc(NC(=O)c3ncc(C#N)[nH]3)c(C3=CCCCC3)c2)CC1`, in assay [12], the Potency result is “inactive”.

Regarding `CC(C)c1cc(C(C)C)c(CC(=O)NS(=O)(=O)Oc2c(C(C)C)cccc2C(C)C)c(C(C)C)c1`, the Potency in assay [12] is 5.87 µM (active).

Turning to `O=c1c(O)c(-c2ccc(O)c(O)c2)oc2cc(O)ccc12`, the Potency result in [12] and in assay [1] was “inactive” in each case. For the same compound, the call in assay [13], in assay [14], in [16], in assay [3], in [17] and in assay [18] was inactive. Also, the compound was classed as inactive in assay [19], in assay [20], in assay [4], in assay [5], in assay [6] and in [7]. Moreover, the compound was classed as inactive in assay [8], in assay [9] and in assay [11]. The Potency in assay [15] was 7.47 µM (active).

`CCCCCCCCc1ccc(CCC(N)(CO)CO)cc1`: the Potency in assay [12] is 16.5 µM (active).

Turning to `C[C@H]1COc2c(N3CCN(C)CC3)c(F)cc3c(=O)c(C(=O)O)cn1c23`, in assay [12], the Potency result is “inactive”.

Take `c1cc(N[C@@H]2CCNC2)nc(-c2cnc3ccc(-c4cn[nH]c4)cn23)c1`: the Potency result in assay [12] was “inactive”.
